Values joined by “and” are separate entries in the source; they are usually repeats but may differ in a detail not shown here. Identical values can stand only once. Records with an inconclusive call do not appear. Active and inactive are the calls of the source. Calls come from the whole dose curve; as a rule, active = well fitted cell-killing curve with a large enough effect; inconclusive = small, poorly fitted or top-dose-only effect, or effect the other way; inactive = no such curve, though single readings can be large or run the other way.
assay: Viability qHTS for spleen associated tyrosine kinase inhibitor (SYKi) drug resistant MV4-11 cells (AID 1963824); conditions: SYKi-resistant MV4-11 viability, CellTiter-Glo, 72 h; series mostly up to 45 µM; viability, % of control: at the top concentration; note: nearly all actives have a fitted effect of over 35% in size
Procedure, shortened: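 SYK inhibitor-resistant MV4-11 AML cells, 500 per well, added to predispensed compounds and incubated 72 hr at 37 C, 5% CO2. Viability measured by CellTiter-Glo luminescence after 10 min at room temperature.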
Potency is the fitted concentration of half-maximal effect.

Compound | viability, % of control | Potency
CCCC(O)C(CC)CO (configuration not stated) | 88.3% (inactive) | 
Cn1c(N2CCCCS2(=O)=O)nc(C(=O)NCc2ccc(F)cc2)c(O)c1=O | 77.7% (inactive) | 
COc1cncc(C#Cc2ccccn2)c1 | 76.6% (inactive) | 
Nc1ccn([C@@H]2CS[C@H](CO)O2)c(=O)n1 | 109% (inactive) | 
CN(C)CC(=O)Nc1ccc2[nH]c(=O)c3ccccc3c2c1 |  | 20.6 µM (active)
COc1cc(CCc2cc(NC(=O)c3ccc(N4CC(C)NC(C)C4)cc3)n[nH]2)cc(OC)c1 (configuration not stated) |  | 1.03 µM (active)
CNS(=O)(=O)c1ccccc1Nc1nc(Nc2ccc(N3CCN(C)CC3)cc2OC)ncc1Br |  | 0.0326 µM (active)
CN(C)CC(=O)N1CCC(c2ccc(NC(=O)c3ncc(C#N)[nH]3)c(C3=CCCCC3)c2)CC1 |  | 41.1 nM (active) and 148 nM (active)
O=C(Cc1ccc(-c2ccccc2)cc1)NC1CCC1 | 89.8% (inactive) | 
C(#Cc1cccc(CN2CCOCC2)c1)CCN1CCCCC1 | 85.2% (inactive) | 
CCc1cc(CN2CC(C(=O)O)C2)sc1-c1noc(-c2ccc(Oc3ccccc3)cc2)n1 | 7.24% [at 17.3 µM] (inactive) | 
C=CC(=O)Nc1cc(Nc2nccc(-c3c[nH]c4ccccc34)n2)c(OC)cc1N(C)CCN(C)C |  | 0.58 µM (active)
CCOC(=O)N1CCC(NCCNC(=O)c2ccccc2C)CC1 | 71.4% (inactive) | 
CNC(C)C(=O)NC(C(=O)N1CCCC1C(=O)Nc1cccc2ncccc12)C(C)C (configuration not stated) |  | 11.6 µM (active)
Nc1c(CC(=O)O)cccc1C(=O)c1ccc(Br)cc1 | 73.7% (inactive) | 
N[C@@H]1CONC1=O |  | inactive
Cc1nc2c([nH]1)CCN(C(=O)c1ccc(NC(=O)c3ccccc3-c3ccccc3)cc1)c1ccccc1-2 |  | 13.2 µM (active)

Reference: PubChem BioAssay (NCATS)
